Source: PubChem BioAssay (National Center for Advancing Translational Sciences (NCATS))
CBFb-RUNX1 inh: blocks binding between human CBF-beta and RUNX1. Q01196+Q13951. 230,000 tested, under 10 active. Potency, µM (highest dose often 59.8 µM), without a hit: top-dose activity, negative = inhibition, usual class: inhibitors. AlphaScreen CBFb-His/RUNX1-biotin binding, biochemical; note: % of control where 0% means no effect
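His-tagged CBF-beta and biotinylated RUNX1 (30 nM each) were premixed 20 min at room temperature, exposed to compound for 15 min, then given nickel-chelate and streptavidin AlphaScreen beads (50 ng each). After 90 min, AlphaScreen signal was read.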
A-T KAP1 phos: potential ataxia-telangiectasia treatment | F2112 A-T fibroblasts, KAP-1 phosphorylation AlphaLISA; neocarzinostatin DNA damage 30 min before lysis | Potency, µM (doses to about 57.5 µM), for inactives: at the highest dose activation, hits mostly activators | 320,000 compounds, 0.19% hits; note: potency is the fitted concentration of half-maximal effect; % of control where 0% means no effect; nearly all actives have a fitted effect of over 45% in size
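hTERT-immortalized A-T patient fibroblasts (F2112), 500 cells/well in OPTI-MEM, 1% FBS, got compounds for 60 min, then NCS for 30 min at 37C. Lysates were then assayed for phospho-KAP-1 by AlphaLISA (anti-pKAP1 donor, anti-KAP1 acceptor beads), 6 hr at 25C.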
TRPV1 PAM: potentiators of human vanilloid receptor 1 (TRPV1). Q8NER1. TRPV1-expressing cells, Fluo-8 calcium influx, capsaicin EC20 potentiation. potentiation, % at 8.33 µM. 320,000 compounds, 0.02% hits; in the data active = potentiation above about 80%; inconclusive = between about 30% and that limit; note: 0% is about no effect
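Cells expressing TRPV1 were dye-loaded with Fluo-8 and read kinetically: 10 s baseline, 3 min after compound (agonist portion), then 2 min after EC20 capsaicin (allosteric enhancer portion). Calcium-bound dye fluorescence at 480/520 nm.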
Apoferritin bind: candidate novel general anesthetic via apoferritin binding; P02791; apoferritin/1-aminoanthracene competitive binding, fluorescence; Potency, µM (series often up to 77.5 µM), inactives show at the highest dose activity change, negative = displacement, hits mostly inhibitors; 350,000 compounds, 0.074% hits; note: potency is the fitted concentration of half-maximal effect; % is set by controls: 0 for no effect and ±100 for the full control effect; nearly all actives have a fitted effect of over 20% in size
Target sequence (P02791 2-175 limits assumed): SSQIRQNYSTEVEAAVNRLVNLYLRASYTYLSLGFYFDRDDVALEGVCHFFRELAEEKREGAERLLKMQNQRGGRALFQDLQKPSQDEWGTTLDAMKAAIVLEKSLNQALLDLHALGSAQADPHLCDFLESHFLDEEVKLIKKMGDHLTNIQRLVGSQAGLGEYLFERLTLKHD
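Horse-spleen apoferritin (10 uM) in 50% saturated 1-aminoanthracene in PBS was incubated 10 min at room temperature with compound. Fluorescence (ex 380, em 535 nm) was normalized to free and bound 1-AMA, with concentration-response fitted by a four-parameter Hill equation.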
TRPV1 ag: human TRPV1 agonism; Q8NER1; TRPV1-expressing cells, Fluo-8 calcium influx, agonist mode; activation, % at 8.33 µM; 320,000 compounds, 0.19% hits; in the data active = activation above about 80%; inconclusive = between about 30% and that limit; note: 0% is about no effect
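Fluo-8 calcium influx in TRPV1-expressing cells, kinetic read (ex 480/em 520 nm). Compound added and read 3 min for agonist activity, followed by capsaicin at EC20 final and 2 min further read for enhancement.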
Numbers without * were called inactive; ? = inconclusive; . = not tested or not shown; [ ] = another dose, or the depositor's remark. The list is not random: actives were taken first. Their share in the collection is about 0.39%. Unless noted, calls come from the whole dose curve; as a rule, active = well fitted curve in the direction sought with a large enough effect; inconclusive = small, poorly fitted or top-dose-only effect, or another doubt; inactive = no such curve, though single readings can be large; an effect the other way counts as inactive or inconclusive.

SMILES	CBFb-RUNX1 inh	A-T KAP1 phos	TRPV1 PAM	Apoferritin bind	TRPV1 ag
COC(=O)[C@H](CC(C)C)NC(=O)c1ccc(NC[C@@H](N)CS)cc1-c1cccc2ccccc12	5%	.	.	-20%	.
Cc1ccc(S(=O)(=O)N2CCOCC2)cc1C(=O)Nc1ccc2c(c1)CCC2	5%	-2%	-25	-6%	83*
Cc1ccc2nc(-c3ccc(-c4cccc(Cl)c4)cc3)c(NCc3ccccc3)n2c1	.	25µM*	25	.	?
O=C(Nc1cccc(S(=O)(=O)N2CCOCC2)c1)c1cccc(S(=O)(=O)N2CCCCC2)c1	.	0%	-20	.	16
Cc1ccc(C(=O)Nc2ccc(S(=O)(=O)N3CCOCC3)cc2)cc1C	.	1%	-12	-17%	82*
Cc1nc2cc(-c3cccc(F)c3)nn2c(N2CCN(C(=O)c3ccco3)CC2)c1C	1%	8%	-20	-17%	81*
C=C1CCN(C(C)C(=O)OCc2ccc(C)cc2)S(=O)(=O)c2ccccc21 (stereo not drawn)	?	.	.	-3%	.
CCOC(=O)N1CCC(NC(=O)c2ccc3c(c2)sc2nc(-c4ccccc4)cn23)CC1	0%	20µM*	.	-19%	.
Cc1ccc(CSCC(=O)NCc2ccc(F)cc2)cc1	9%	6%	-2	-12%	82*
COC(=O)C1=C(C(=O)OC)[C@@H]2N(Cc3ccccc3)c3ccccc3[C@@]23C[C@@H](C(=O)OC)N(S(=O)(=O)c2ccc([N+](=O)[O-])cc2)C3=N1	-12%[13.1 µM]	.	.	.	.
O=C(Nc1cccnc1Cl)c1cc2c(s1)-c1ccccc1OC2	.	32%	11	8%	?
CSCC[C@H](NC(=O)CN)C(=O)N[C@@H](CC(=O)O)C(=O)N[C@@H](CO)C(=O)N[C@@H](CC(C)C)C(=O)N[C@@H](C)C(=O)N[C@@H](Cc1ccccc1)C(=O)N[C@@H](CO)C(=O)NCC(=O)NCC(=O)N[C@@H](CC(C)C)C(N)=O	-3%	.	.	-8%	.
CC1=NN(c2ccc(C)c(C)c2)C(=O)/C1=C\C=C\c1ccc([N+](=O)[O-])o1	?	32µM*	15	-19%	1
COC(=O)C1=C(C(=O)OC)[C@@H]2N(Cc3ccccc3)c3ccccc3[C@@]23C[C@@H](C(=O)OC)N(C(=O)c2ccco2)C3=N1	3%[13.1 µM]	.	.	.	.
CCOc1cccc(/C=C/c2ccc3cccc(O)c3n2)c1OC	.	7.9µM*	12	7%	4
Cc1ccccc1NC(=O)c1cc2ccccc2o1	.	7%	8	-11%	?
O=C(CCSCc1ccccc1F)NCc1ccc(F)cc1	.	-5%	6	-14%	82*
CC(C)CCNC(=O)c1c[nH]c2ccc(S(=O)(=O)N3CCOCC3)cc2c1=O	.	5%	-2	-9%	82*
CCCCS(=O)(=O)N1C2=NC(C(=O)OC)=C(C(=O)OC)[C@@H]3Nc4ccccc4[C@]23C[C@H]1C(=O)OC	-7%[13.1 µM]	.	.	.	.
Oc1ccc2ccccc2c1C=Nc1ccccc1Br	.	6%	10	-1%	-1
CC1=C(C(=O)O)N2C(=O)C(NC(=O)C(N)c3ccccc3)C2SC1 (stereo not drawn)	-7%	.	.	.	.
O=C(N/C=C/c1ccccc1)c1ccccc1	.	12%	-10	.	83*
COc1cccc(C(=O)CC2c3c(c(Br)c4c(c3OC)OCO4)CCN2C)c1 (stereo not drawn)	17%	.	.	.	.
O=C(O)C1(P(=O)(c2ccccc2)c2ccccc2)CCCC1	4%	-10%	-7	0%	1
c1ccc2c(c1)[nH]c1c(N3CCN(C4CCCCC4)CC3)ncnc12	-3%	2%	-5	6.3µM*	3
SMILES	CBFb-RUNX1 inh	A-T KAP1 phos	TRPV1 PAM	Apoferritin bind	TRPV1 ag
O=C(Cc1ccccc1F)Nc1nc(-c2cccs2)cs1	4%	4%	-2	-16%	81*
CN(C)/C=N/c1c(C#N)cnn1-c1ccc(F)c(Cl)c1	?	.	.	-1%	.
Cc1oc2ccc(OCc3ccc(Cl)cc3)cc2c1C(=O)O	6%	0%	16	4%	-7
COc1ccc(-c2cc(C(F)(F)F)nc(N3CCCCC3)n2)cc1OC	7%	35µM*	-18	-9%	0
Cc1ccc(/C=N/NC(=O)c2ccc(-n3cnnn3)cc2)cc1	.	-11%	-10	.	80*
O=C(NCCc1ccc(Cl)cc1)c1cccs1	-2%	2%	-13	-21%	81*
Cn1c2ccccc2c(=O)c2cc(C#CC3=CCCCC3)ccc21	.	?	-6	.	3
Cc1nn(C)c(C)c1N1C(=O)c2cccc3c(N)ccc(c23)C1=O	9%	8%	-16	443%	93*
O=C1c2cc(O)cc(O)c2OC[C@@H]1c1ccc(O)c(O)c1	-5%	.	.	?	.
CC(C)(C)c1ccc(C(=O)NNC(=O)C2CCCCC2)cc1	-3%	-4%	-17	6%	90*
COc1cc(/C=N/NC(=O)CCc2ccccc2)ccc1O	1%	11%	0	-19%	-1
CCCC(=O)Nc1sc(C)c(-c2ccc(OC)cc2)c1C#N	6%	4%	-5	7%	4
CC(C)C[C@H](NC(=O)[C@H](CC(C)C)NC(=O)[C@H](CCC(N)=O)NC(=O)[C@H](CO)NC(=O)[C@@H]1CCCN1C(=O)[C@H](CO)NC(=O)[C@H](CO)NC(=O)[C@@H](NC(=O)[C@H](Cc1cnc[nH]1)NC(=O)[C@H](CCC(=O)O)NC(=O)[C@H](Cc1ccc(O)cc1)NC(=O)[C@H](CCCCN)NC(=O)[C@H](CCC(N)=O)NC(=O)[C@H](Cc1ccc(O)cc1)NC(=O)[C@H](CC(=O)O)NC(=O)[C@@H](NC(=O)[C@@H]1CCCN1C(=O)[C@H](CC(=O)O)NC(=O)[C@H](CC(N)=O)NC(=O)[C@H](CC(=O)O)NC(=O)CNC(=O)[C@H](CC(=O)O)NC(=O)[C@@H]1CCCN1C(=O)[C@H](CCC(N)=O)NC(=O)[C@H](Cc1ccc(O)cc1)NC(=O)[C@H](C)NC(=O)[C@H](Cc1c[nH]c2ccccc12)NC(=O)[C@H](Cc1ccccc1)NC(=O)[C@@H](NC(=O)[C@@H](N)CO)[C@@H](C)O)[C@@H](C)O)[C@@H](C)O)C(=O)N[C@@H](C)C(=O)N1CCC[C@H]1C(=O)NCC(=O)N[C@@H](CC(=O)O)C(=O)N[C@@H](Cc1ccc(O)cc1)C(=O)O	12%	.	.	5%	.
CC(=O)Nc1ccc(NC2=C(Cl)C(=O)c3ccccc3C2=O)cc1	27%	3.2µM*	-6	-6%	3
Cc1ccc(-n2nc(C)c3c(C)c(CCC(=O)NCc4ccco4)c(C)nc32)cc1	-1%	-3%	-13	-3%	82*
Cc1ccc(Nc2nc(-c3cccnc3)nc3ccccc23)cc1	6%	0%	3	4%	95*
O=C(Nc1cc(Cl)cc2c1[nH]c1cnccc12)c1cccnc1	?	.	.	-15%	.
